Source: PubChem BioAssay AID485272 (The Scripps Research Institute Molecular Screening Center, 2010)
Screen size: about 330,000 compounds; about 1,300 (0.39%) were called active.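 Rule for the calls: active = percent inhibition above a cutoff equal to the mean of all tested compounds plus 3 SD (cut at about 15% in these data); inactive = the rest.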 The entries come from a sample that favours actives as a whole.

Each compound was assayed against Protein-arginine deiminase type-4 (Homo sapiens) (UniProt Q9UM07) (assay: protein arginine deiminase 4 enzyme blockade – biochemical, fluorescence polarization, 1536-well format, primary screen (AID 485272;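 note: 0% = PAD4 with RCA probe and DMSO and 100% = probe without PAD4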)). Conditions: recombinant PAD4, RCA probe fluorescence polarization; at 6.36 µM; active compounds read high.
Chain of Protein-arginine deiminase type-4 (Homo sapiens) (Q9UM07 whole entry, looked up): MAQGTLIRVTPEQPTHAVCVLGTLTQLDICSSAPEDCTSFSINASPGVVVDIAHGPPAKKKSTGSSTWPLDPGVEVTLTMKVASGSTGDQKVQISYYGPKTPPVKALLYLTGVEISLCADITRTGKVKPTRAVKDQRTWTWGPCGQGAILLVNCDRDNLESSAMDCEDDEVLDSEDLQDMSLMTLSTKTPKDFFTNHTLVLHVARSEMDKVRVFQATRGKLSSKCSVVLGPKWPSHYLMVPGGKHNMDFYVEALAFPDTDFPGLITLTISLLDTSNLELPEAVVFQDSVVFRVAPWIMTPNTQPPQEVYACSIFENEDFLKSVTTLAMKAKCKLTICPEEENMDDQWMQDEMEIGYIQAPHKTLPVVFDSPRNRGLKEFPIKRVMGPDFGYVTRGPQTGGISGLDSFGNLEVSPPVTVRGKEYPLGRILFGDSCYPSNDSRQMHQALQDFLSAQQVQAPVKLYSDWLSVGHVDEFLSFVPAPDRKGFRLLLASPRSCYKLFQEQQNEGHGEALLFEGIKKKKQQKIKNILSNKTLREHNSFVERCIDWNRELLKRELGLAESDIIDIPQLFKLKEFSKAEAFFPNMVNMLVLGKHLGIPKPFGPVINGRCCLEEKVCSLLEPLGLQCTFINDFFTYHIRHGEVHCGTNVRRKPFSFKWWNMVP
`COc1ccc(OC)c(CNC(=O)C2CCCN(c3nc4ccccc4o3)C2)c1` (stereo unspecified) was tested, and the inhibition was 0.33% (inactive).
`CCOc1ccc(S(=O)(=O)n2ccnc2)c2ccccc12` was tested, and the inhibition was 3.78% (inactive).
In the case of `CCCCCNC(=O)Cc1ccc(OC)cc1`, the inhibition is reported as 1.91% (inactive).
`Cc1nn(Cc2ccccc2)c2c1C(c1ccccc1)C(C#N)=C(N)O2` (stereo unspecified) was tested, and the inhibition was -0.16% (inactive).
With `CC[N+](C)(CC)CCC[n+]1c(-c2ccccc2)c2cc(N)ccc2c2ccc(N)cc21` the inhibition was 62.4% (active).
For `Cc1nn(C)cc1C(=O)c1ccccc1`, the inhibition was -3.44% (inactive).
For `CC(C)C(NC(=O)c1ccc(Cl)cc1)C(=O)O` (stereo unspecified), the inhibition was 33.2% (active).
In the case of `O=C(CCNS(=O)(=O)c1ccc(Br)s1)NCc1ccccc1Cl`, the inhibition is reported as -0.29% (inactive).
For `COc1ccc(C(=O)Nc2ccc(C(=O)NCC3CCCO3)cc2)c(OC)c1OC` (stereo unspecified), the inhibition was 2.07% (inactive).
In the case of `Cn1c(NC(=O)c2ccccc2)nc2ccccc21`, the inhibition is reported as -1.36% (inactive).
With `Cn1c(Nc2cccc(Cl)c2)nc2ccccc21` the inhibition was 22.6% (active).
With `Cc1cc(=O)[nH]c(SCc2cccc(F)c2)n1` the inhibition was 3.23% (inactive).
For `Cc1cc(C)c2c(Cn3ccnc3)cc(=O)oc2c1`, the inhibition was -4.75% (inactive).
In the case of `COC(=O)c1ccc(NC(=O)CSc2nncc3ccc(OC)c(OC)c23)cc1`, the inhibition is reported as 26.1% (active).
`Cc1ccc(-c2cc(C(=O)NCc3cn(C)nc3C)c3cc(Br)ccc3n2)cc1` was tested, and the inhibition was 2.48% (inactive).
In the case of `COc1ccc2cc(C(=O)NCC3CCCO3)[nH]c2c1` (stereo unspecified), the inhibition is reported as -4.37% (inactive).
`Cc1c(NC(=O)Nc2ccccc2Cl)sc(=S)n1C` was tested, and the inhibition was -3.79% (inactive).
In the case of `C=CCNC(=O)c1ccccc1NC(=O)c1ccc(Cl)c(S(=O)(=O)Nc2cccc(C)c2C)c1`, the inhibition is reported as 2.11% (inactive).
For `CC(=O)NS(=O)(=O)c1ccc(N/C(N)=N/c2nc(C)cc(C)n2)cc1`, the inhibition was -0.78% (inactive).
For `C[C@H](CO)N1C[C@H](C)[C@@H](CN(C)Cc2ccc(-c3ccccc3)cc2)Oc2ccc(NC(=O)Cn3cnnn3)cc2C1=O`, the inhibition was -5.03% (inactive).
In the case of `COc1ccc(S(=O)(=O)N2CCCCCC2)cc1C(=O)OCC(=O)Nc1cc(C)on1`, the inhibition is reported as -6.43% (inactive).
With `COc1ccc(S(=O)(=O)N2CCOCC2)cc1NC(=O)CSc1nnc(NC2CC2)s1` the inhibition was -2.8% (inactive).
In the case of `O=C(CNC1CCCCC1)NCC1(c2ccccc2)CCCC1`, the inhibition is reported as -2.33% (inactive).
`CCOC(=O)c1c(N)nn(C(=O)c2ccccc2)c1-c1ccccc1` was tested, and the inhibition was -9.18% (inactive).
With `Cc1ccc(-n2[nH]c(C)c(/C=N/NC(=O)c3cccc([N+](=O)[O-])c3)c2=O)cc1C` the inhibition was -0.65% (inactive).
In the case of `CCCCNC(=O)Nc1c(C)cc(SC#N)cc1C`, the inhibition is reported as 39.1% (active).
With `CC(C)(C)NC(=O)NC(=O)COC(=O)C1(C)CC1(Cl)Cl` (stereo unspecified) the inhibition was -0.93% (inactive).
`Cc1cc(Nc2ccccc2)n(C(=O)c2ccc(N)cc2)n1` was tested, and the inhibition was -3.04% (inactive).
In the case of `CC1=NN(C(C)C)C(=O)C1`, the inhibition is reported as -8.28% (inactive).
`O=C(Cn1c2[n+](c3ccc(C(F)(F)F)cc31)CCCCC2)Nc1c(F)cccc1F` was tested, and the inhibition was -5.07% (inactive).
`CC(=O)N(CN1C(=O)C2C3C=CC(C3)C2C1=O)c1cccc(Cl)c1` (stereo unspecified) was tested, and the inhibition was -2.02% (inactive).
For `Cc1ccc2[nH]c(C(=O)O)c(NC(=O)c3ccccc3[N+](=O)[O-])c2c1`, the inhibition was 4.63% (inactive).
For `CC(=O)c1ccc(S(=O)(=O)NCc2nnnn2-c2ccccc2)cc1`, the inhibition was 7.61% (inactive).
For `Cc1cc2c(cc1C)N(C(=O)CN1C(=O)c3ccccc3C1=O)C(C)(C)c1ssc(=S)c1-2`, the inhibition was 44.1% (active).
`CC1CN(c2nc(-c3ccccc3)nnc2-c2ccccc2)CC(C)O1` (stereo unspecified) was tested, and the inhibition was -2.42% (inactive).
For `Cc1nn(Cc2ccccc2)c(C)c1CNC(=O)c1ccc(F)c(S(=O)(=O)N2CCOCC2)c1`, the inhibition was 27.9% (active).
With `Cc1ccc(S(=O)(=O)N(CC(=O)Nc2cccnc2)c2ccc(Br)cc2)cc1` the inhibition was 1.31% (inactive).
With `O=C(Nc1ccc(N2CCOCC2)cc1)c1cccc(S(=O)(=O)N2CCOCC2)c1` the inhibition was -3.19% (inactive).
`Oc1ccc(-c2[nH]ncc2-c2nc3ccccc3s2)c(O)c1` was tested, and the inhibition was 3.22% (inactive).
With `COc1cccc(-c2nc(CS(=O)CC(=O)NCc3ccc(F)cc3)c(C)o2)c1` (stereo unspecified) the inhibition was 0.77% (inactive).
For `COc1ccc(OCc2ccc(-c3nc4ccccc4c(=O)n3N)o2)cc1`, the inhibition was 1.08% (inactive).
For `C=CCN1C2CCCC1CC(NC(=S)Nc1cccc(OC)c1)C2` (stereo unspecified), the inhibition was 3.98% (inactive).
In the case of `Cc1ccc(N=C2NC(=O)c3cccc([N+](=O)[O-])c32)cc1`, the inhibition is reported as -1.46% (inactive).
With `COc1cccc(NC(=O)C2C(c3ccccc3)C2(Cl)Cl)c1` (stereo unspecified) the inhibition was -7.27% (inactive).
`CC(C)CC(=O)NC(=S)Nc1ccc(F)cc1F` was tested, and the inhibition was -0.18% (inactive).
`O=C(NCCSCc1ccccc1)c1ccc(Cl)c(S(=O)(=O)N2CCOCC2)c1` was tested, and the inhibition was 1.45% (inactive).
With `CCc1ccc(OC(C)C(=O)Nc2ccc(S(=O)(=O)Nc3cc(C)on3)cc2)cc1` (stereo unspecified) the inhibition was -0.06% (inactive).
`CCN1CC=C2C(C#N)=C(N)C(C#N)(C#N)[C@H](c3ccoc3)[C@H]2C1` was tested, and the inhibition was 30.4% (active).
In the case of `COc1ccc(-n2c(C)cc(C(=O)CN3C(=O)NC4(CCc5ccccc54)C3=O)c2C)cc1` (stereo unspecified), the inhibition is reported as 1.38% (inactive).
With `O=C1CCCC2=C1C(c1cccs1)n1nc(SCc3ccccc3)nc1N2` (stereo unspecified) the inhibition was -0.55% (inactive).
For `CC(=O)N(c1ccc2oc(=O)sc2c1)S(=O)(=O)c1ccc(C)cc1`, the inhibition was 19.6% (active).
For `CCCC1=Nc2cc(C(=O)NCc3ccco3)ccc2Sc2ccccc21`, the inhibition was -2.78% (inactive).
With `COc1ccc(N(CC(=O)NC2CCCCCCC2)S(=O)(=O)c2c(C)nn(C)c2C)cc1` the inhibition was -21.2% (inactive).
For `O=C(N/C(=C\c1ccc([N+](=O)[O-])cc1)C(=O)N1CCCCC1)c1ccco1`, the inhibition was 2.37% (inactive).
With `COc1ccc(CCNC(=S)NC(=O)/C=C/c2ccc(C)cc2)cc1OC` the inhibition was 0.57% (inactive).
In the case of `CCc1nnc(SCc2cccc(F)c2)nc1CC`, the inhibition is reported as 24.2% (active).
In the case of `Nc1ccc(Nc2ccccc2)cc1`, the inhibition is reported as 20.8% (active).
For `CC(NC(=O)c1cc(=O)[nH]c2ccccc12)c1ccc(F)cc1F` (stereo unspecified), the inhibition was -7% (inactive).
In the case of `COc1ccc(CNC(=O)COc2cccnc2[N+](=O)[O-])cc1`, the inhibition is reported as 1.13% (inactive).
With `COC(=O)c1cc(S(=O)(=O)N2CCN(c3cc(C)ccc3C)CC2)c[nH]1` the inhibition was -1.18% (inactive).
With `CN(C(=O)CN1C(=O)CCSc2ccc(S(=O)(=O)N3CCCC3)cc21)c1ccccc1` the inhibition was -3.61% (inactive).
In the case of `O=C(CN1C(=O)CCS(=O)(=O)c2ccccc21)NCc1ccc(F)cc1`, the inhibition is reported as -1.88% (inactive).
`CNC(=S)NNC(=O)c1oc2nc(-c3ccccc3)cc(-c3ccco3)c2c1N` was tested, and the inhibition was 19.9% (active).
`Cc1cc(C)n(-c2nnc(C)n2NC(=O)c2cccc(Cl)c2)n1` was tested, and the inhibition was -3.56% (inactive).
In the case of `Nc1cc(N)nc(SCc2cccc(F)c2)n1`, the inhibition is reported as -6.07% (inactive).
For `Cc1ccc2c(c1)-c1c(ssc1=S)C(C)(C)N2C(=O)CN1C(=O)c2ccccc2C1=O`, the inhibition was 0.29% (inactive).
`CCCCN(C)CCNC(=O)CSCc1ccc(C)cc1` was tested, and the inhibition was -2.21% (inactive).
With `O=C(c1ccc(F)c(S(=O)(=O)N2CCOCC2)c1)N(CCc1ccccc1)Cc1ccccc1` the inhibition was -3.27% (inactive).
`CCOC(=O)c1c(C)[nH]c(C2=NNC(=NC(C)COC)SC2)c1C` (stereo unspecified) was tested, and the inhibition was -4.38% (inactive).
For `COc1ccc(-c2cc(C(=O)NCCCN3CCOCC3)no2)cc1`, the inhibition was -1.77% (inactive).
In the case of `CC(=O)n1c(C=Nc2ccccc2)c(O)c2ccccc21`, the inhibition is reported as -8.69% (inactive).
In the case of `Cc1nn(C)cc1N1C(=O)c2cccc3c(N)ccc(c23)C1=O`, the inhibition is reported as 26.9% (active).
With `c1ccc2c(C[n+]3csc4ccccc43)cccc2c1` the inhibition was 58.5% (active).
For `O=C1Nc2ccccc2C12Nc1ccccc1S2` (stereo unspecified), the inhibition was 21.3% (active).
For `CCCCNC(=O)CCNC(=O)c1ccc(C(C)(C)C)cc1`, the inhibition was 2.29% (inactive).
With `COc1cc(C(=O)N2C(=O)c3cccc(N)c3C2=O)cc(OC)c1OC` the inhibition was -3.66% (inactive).
In the case of `Cc1c2cnn(CC(=O)NCc3ccccn3)c(=O)c2c(C)n1Cc1ccc(Cl)cc1`, the inhibition is reported as 1.37% (inactive).
With `C=CCOc1c(Br)cc(/C=N\n2nnnc2N)cc1OC` the inhibition was -3.76% (inactive).
For `CC(=O)c1cccc(NC(=O)N2CCCC2C(=O)NCCC(C)C)c1` (stereo unspecified), the inhibition was -0.58% (inactive).
With `O=C(CN1CCCCCC1)Nc1ccc(Br)cc1[N+](=O)[O-]` the inhibition was 0.42% (inactive).
With `Cc1ccc(-c2nn(-c3ccccc3)cc2/C=C2\SC(=S)N(CCCCCC(=O)O)C2=O)o1` the inhibition was -0.43% (inactive).
In the case of `Cc1ccc(NC(=O)Nc2ccc3oc(C)nc3c2)cc1`, the inhibition is reported as -0.57% (inactive).
`CCN(C(=O)CSc1nc(N)cc(=O)[nH]1)C1CCS(=O)(=O)C1` (stereo unspecified) was tested, and the inhibition was -0.69% (inactive).
With `Cc1nn(-c2ccccc2)c(C)c1NC(=O)CCl` the inhibition was 1.95% (inactive).
With `O=C(NC1CCCCC1)c1ccc(-c2ccc(Cl)cc2)o1` the inhibition was 0.31% (inactive).
For `COc1ccccc1CNC(=O)C1CCN(c2nc3ccccc3o2)CC1`, the inhibition was 23% (active).
`CC(C)N(Cc1ccccc1)C(=O)COC(=O)c1ccccc1SCC(=O)N1CCCC1` was tested, and the inhibition was -1.69% (inactive).
With `O=C(NC(=S)Nc1cc(C(F)(F)F)ccc1N1CCOCC1)c1ccc(-c2cccc(Cl)c2)o1` the inhibition was -0.46% (inactive).
In the case of `O=C(NCCCN1CCN(c2ccc(F)cc2)CC1)Nc1ccc([N+](=O)[O-])cc1`, the inhibition is reported as -8.31% (inactive).
`CCOc1c(Br)cc(/C=C2\C(=O)N(CCC#N)N=C2C)cc1OC` was tested, and the inhibition was 57.8% (active).
With `COc1cc(/C=C2/C(=O)NN(c3cccc(Cl)c3)C2=O)cc(Br)c1O` the inhibition was -6.98% (inactive).
In the case of `COCCN1C=C2C(=O)C(C)(OC(=O)C3CCCC3)C(=O)C=C2C=C1c1ccsc1` (stereo unspecified), the inhibition is reported as 17.8% (active).
`COCCOC(=O)c1sc(=S)n(CCOC)c1N` was tested, and the inhibition was 40.9% (active).
For `Cc1nc(N2CCCC2C(=O)O)c2oc3ccccc3c2n1` (stereo unspecified), the inhibition was -1.75% (inactive).
`Cc1nc2ccc(NC(=O)C(F)(F)F)cc2o1` was tested, and the inhibition was 27.5% (active).
`CC(=O)Nc1ccc(SCC(=O)Nc2ccccc2Oc2ccccc2)cc1` was tested, and the inhibition was 2.48% (inactive).
